Structures are written as SMILES. Compounds without any hit were thinned out: in the full panel of roughly 83,000, 20% have a hit.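 Treatment: one concentration, 48 hours, 96-well format. Scoring: percent growth, with anything below 10 considered active.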 Unmarked numbers belong to inactive results. Activity calls are given as the source filed them.

In PubChem BioAssay (NCI) one finds growth data, which are given here for 14 compounds.

Some test systems named below: SR leukemia; RPMI-8226 leukemia; OVCAR-8 ovarian; OVCAR-5 ovarian; OVCAR-4 ovarian; SK-OV-3 ovarian; IGROV1 ovarian; OVCAR-3 ovarian; HS 578T breast; NCI/ADR-RES ovarian.
Holding throughout (experiment): NCI-60 one-dose screen, 48 h (100 = growth as untreated, 0 = no growth, -100 = all killed)
Common to all, as to settings: 10 µM unless noted

For the compound `COc1ccc2nc3ccccc3c(NCc3ccccc3)c2c1`, the growth is 4.27% (active) in the assay with SR leukemia; -30.9% (active) in the assay with RPMI-8226 leukemia; 28.2% in the assay with OVCAR-8 ovarian; 29% in the assay on OVCAR-5 ovarian; 40.8% with OVCAR-4 ovarian; 44.5% in the assay on SK-OV-3 ovarian. The growth with IGROV1 ovarian was 16.4%; in the assay on OVCAR-3 ovarian it was 41%; in the assay on HS 578T breast it was 25.2%; in the assay with NCI/ADR-RES ovarian, 18.3%.
Regarding `C[Se]C(=O)CC1=C2C=C(F)C=CC2/C(=C\c2ccc(S(C)=O)cc2)C1C` (stereo not given), the growth with SR leukemia is 22.5%; with RPMI-8226 leukemia, -23.9% (active); with OVCAR-8 ovarian, -66.1% (active); in the assay with OVCAR-5 ovarian, 17.6%; with OVCAR-4 ovarian, 26.7%; in the assay with SK-OV-3 ovarian, 6.54% (active). The growth was 21.3% with IGROV1 ovarian, -7.75% (active) in the assay on OVCAR-3 ovarian, 2.31% (active) in the assay on HS 578T breast and 2.59% (active) with NCI/ADR-RES ovarian.
On to `COc1cccc(Nc2ccnc3[nH]c4ccc([N+](=O)[O-])cc4c23)c1`, for which the growth in the assay with SR leukemia is 31.5%; in the assay on RPMI-8226 leukemia, 65.2%; with OVCAR-8 ovarian, 32.2%; in the assay on OVCAR-5 ovarian, 110%; in the assay on OVCAR-4 ovarian it was 27.2%; with SK-OV-3 ovarian, 47.5%. Further, the growth was 33.1% in the assay on IGROV1 ovarian, 46.9% in the assay with OVCAR-3 ovarian, 27.8% in the assay on HS 578T breast and 44.4% in the assay with NCI/ADR-RES ovarian.
On to `CCN1C(=O)N(CC)C2C1NN=c1s/c(=C3\C(=O)N(CCc4ccccc4)c4ccccc43)c(=O)n12` (stereo not given), for which the growth is 10.7% with SR leukemia; 8.77% (active) in the assay on RPMI-8226 leukemia; 13.5% in the assay on OVCAR-8 ovarian; 20.6% in the assay with OVCAR-5 ovarian; 38.3% with OVCAR-4 ovarian; 32.3% in the assay on SK-OV-3 ovarian. The growth in the assay with IGROV1 ovarian was 18.9%; in the assay with OVCAR-3 ovarian, -16.9% (active); with HS 578T breast, 5.14% (active); in the assay with NCI/ADR-RES ovarian, -9.34% (active).
For `CC[C@H](CC[C@@H](C)[C@H]1CC[C@H]2[C@@H]3CC[C@@H]4CC(=O)/C(=C\c5ccncc5)C[C@]4(C)[C@H]3CC[C@]12C)C(C)C`, the growth in the assay on SR leukemia is 87.5%; in the assay on RPMI-8226 leukemia, 92.2%; with OVCAR-8 ovarian, 100%; in the assay with OVCAR-5 ovarian, 104%; in the assay on OVCAR-4 ovarian, 110%; in the assay with SK-OV-3 ovarian, 99.7%. The growth was 104% in the assay on IGROV1 ovarian, 106% in the assay on OVCAR-3 ovarian, 98.8% in the assay with HS 578T breast and 104% with NCI/ADR-RES ovarian.
`CN(C)Cc1ccc(C(=O)Nc2ccc3ncnc(Nc4ccc(Oc5cccc(F)c5)c(Cl)c4)c3c2)cc1`: the growth in the assay with SR leukemia is -18.1% (active); with RPMI-8226 leukemia, -24.7% (active); with OVCAR-8 ovarian, 14.2%; in the assay on OVCAR-5 ovarian, -28.7% (active); with OVCAR-4 ovarian, -24.4% (active); in the assay with SK-OV-3 ovarian, 19%. Also, the growth is -50.7% (active) in the assay with IGROV1 ovarian, -24.2% (active) in the assay with OVCAR-3 ovarian, -11.7% (active) with HS 578T breast and 22.7% in the assay on NCI/ADR-RES ovarian.
With `O=C(Nc1ccc(F)cc1)Nc1ccccc1CNc1nc(Nc2ccc(OCCN3CCCC3)cc2)ncc1Cl`, the growth in the assay on SR leukemia is 2.14% (active); with RPMI-8226 leukemia, -4.89% (active); in the assay with OVCAR-8 ovarian, 23.1%; in the assay with OVCAR-5 ovarian, 16.9%; with OVCAR-4 ovarian, -7.62% (active); in the assay on SK-OV-3 ovarian, 92.8%. In addition, the growth was 56.2% in the assay with IGROV1 ovarian, -43.1% (active) with OVCAR-3 ovarian, 74.3% in the assay on HS 578T breast and 44.5% in the assay with NCI/ADR-RES ovarian.
Consider `O=C(CCCCNC(=O)c1cc(=O)c(O)co1)Nc1ccccc1`, for which the growth was 14.3% in the assay on SR leukemia; 50.4% in the assay with RPMI-8226 leukemia; 93.6% with OVCAR-8 ovarian; 119% with OVCAR-5 ovarian; 79.3% in the assay with OVCAR-4 ovarian; 119% in the assay with SK-OV-3 ovarian. Further, the growth with IGROV1 ovarian is 99%; in the assay with OVCAR-3 ovarian it was 47.4%; with HS 578T breast it was 92.9%; in the assay on NCI/ADR-RES ovarian, 87%.
Regarding `C/C(=C(\c1ccc(OCCN2CCCCCC2)cc1)c1ccc(OC(=O)Cc2ccccc2)cc1)c1ccc(Cl)cc1`, the growth was -44.9% (active) in the assay on SR leukemia; -40.2% (active) in the assay on RPMI-8226 leukemia; 9.9% (active) in the assay on OVCAR-8 ovarian; 67.6% in the assay on OVCAR-5 ovarian; 36.7% in the assay on OVCAR-4 ovarian; 60.7% in the assay with SK-OV-3 ovarian. Also, the growth in the assay on IGROV1 ovarian is 64.5%; in the assay on OVCAR-3 ovarian, 19.8%; in the assay on HS 578T breast, 23.4%; with NCI/ADR-RES ovarian, 56.6%.
For the compound `Cc1ccc(/C=C/C(=O)c2ccc(NC(=O)CSc3nc4c([nH]3)c(=O)n(C)c(=O)n4C)cc2)c(C)c1`, the growth in the assay on SR leukemia is 30.4%; in the assay with RPMI-8226 leukemia it was 52.6%; with OVCAR-8 ovarian, 40.3%; with OVCAR-5 ovarian, 124%; with OVCAR-4 ovarian it was 36.9%; in the assay with SK-OV-3 ovarian, 30.9%. Further, the growth with IGROV1 ovarian is 36.3%; in the assay with OVCAR-3 ovarian, 13.8%; in the assay on HS 578T breast, 27.4%; with NCI/ADR-RES ovarian, 82.7%.
For `Cc1nc2sc(C(=O)Nc3ccccc3)c(N)c2cc1C(=O)/C=C/c1ccccc1`, the growth with SR leukemia is 11.7%; with RPMI-8226 leukemia it was -33.9% (active); in the assay on OVCAR-8 ovarian, -1.16% (active); in the assay on OVCAR-5 ovarian it was 16.6%; in the assay with OVCAR-4 ovarian, 4.43% (active); in the assay with SK-OV-3 ovarian it was 35.4%. Besides, the growth with IGROV1 ovarian is -7.01% (active); in the assay with OVCAR-3 ovarian, -47.5% (active); in the assay with HS 578T breast it was 12%; in the assay on NCI/ADR-RES ovarian, -10.7% (active).
Regarding `COc1ccc(NC(=O)c2sc3nc(C)c(C(O)c4ccccc4)cc3c2N)cc1` (stereo not given), the growth was 4.79% (active) in the assay on SR leukemia; 11.8% with RPMI-8226 leukemia; 27.6% with OVCAR-8 ovarian; 37.9% with OVCAR-5 ovarian; 78% with OVCAR-4 ovarian; 24.1% with SK-OV-3 ovarian. The growth with IGROV1 ovarian was 36.6%; with OVCAR-3 ovarian it was 8.68% (active); with HS 578T breast, 22.8%; in the assay with NCI/ADR-RES ovarian it was 10.6%.
On to `CCNC(=O)Oc1ccc(/C(=C(/C)Cc2ccc(OC)cc2)c2ccc(OCCN3CCCC3)cc2)cc1`, for which the growth was 6.92% (active) in the assay with SR leukemia; 44% in the assay on RPMI-8226 leukemia; 89.8% in the assay on OVCAR-8 ovarian; 83.8% with OVCAR-5 ovarian; 74.1% in the assay with OVCAR-4 ovarian; 88% in the assay on SK-OV-3 ovarian. For the same compound, the growth in the assay with IGROV1 ovarian was 88%; in the assay with OVCAR-3 ovarian, 77.5%; in the assay on HS 578T breast it was 70.9%; in the assay with NCI/ADR-RES ovarian, 85.9%.
Consider `COc1ccc(NC(=O)c2ccc(C(=O)Nc3ccc(OC)cc3OC)cc2)c(OC)c1`, for which the growth is 87.9% in the assay with SR leukemia; 80.1% in the assay on RPMI-8226 leukemia; 44.5% with OVCAR-8 ovarian; 81.2% in the assay on OVCAR-5 ovarian; 88.2% with OVCAR-4 ovarian; 43.8% in the assay on SK-OV-3 ovarian. For the same compound, the growth with IGROV1 ovarian is 54.7%; with OVCAR-3 ovarian, 90.6%; in the assay with HS 578T breast it was 39.3%; in the assay with NCI/ADR-RES ovarian, 79.6%.
